# Source: PubChem BioAssay AID1159580 (chemical genetic matrix, 2015)
# In all, about 5,500 compounds went through this assay and about 2,000 (36%) were called active. About 18% were inconclusive and are not listed. Some of the results follow. Values without a mark were called inactive. Cut-off read from the data, not from the text of the source: active = normalized growth mostly below about 0.91 (no sharp cut-off); inconclusive = no clear call, values can overlap the other calls; inactive = mostly above about 0.92.
# Experiment: chemical genetic growth profiling, strain panel (AID 1159580);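 note: tested at 20 µM; growth read once vehicle control cultures reached saturation at 30 °C; 1 = growth at the plate median or of vehicle wells; lower values mean less growth of the strain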
# Details: S. cerevisiae deletion strains, growth OD
structure (smiles),measurement,setting,value
O=C(/C=C/c1ccc(O)c(O)c1)OCCc1ccccc1,normalized growth,"locus YAL021C, strain ccr4, active compounds read low",0.937
same,normalized growth,"locus YAL026C, strain drs2, active compounds read low",0.671 (active)
same,normalized growth,"locus YAL030W, strain snc1, active compounds read low",0.889 (active)
same,normalized growth,"locus YAL040C, strain CLN3, active compounds read low",1.08
same,normalized growth,"locus YBL061C, strain skt5, active compounds read low",0.767 (active)
same,normalized growth,"locus YBR009C, strain hhf1, active compounds read low",0.781 (active)
same,normalized growth,"locus YBR023C, strain chs3, active compounds read low",0.774 (active)
same,normalized growth,"locus YBR171W, strain sec66, active compounds read low",0.911
same,normalized growth,"locus YBR231C, strain swc5, active compounds read low",0.587 (active)
same,normalized growth,"locus YBR279W, strain paf1, active compounds read low",0.848 (active)
same,normalized growth,"locus YCL011C, strain gbp2, active compounds read low",0.751 (active)
same,normalized growth,"locus YCL016C, strain dcc1, active compounds read low",0.774 (active)
same,normalized growth,"locus YCL061C, strain MRC1, active compounds read low",0.851 (active)
same,normalized growth,"locus YCL069W, strain vba3, active compounds read low",0.913 (active)
same,normalized growth,"locus YCR088W, strain abp1, active compounds read low",0.841 (active)
same,normalized growth,"locus YDL005C, strain med2, active compounds read low",0.964
same,normalized growth,"locus YDL040C, strain nat1, active compounds read low",0.96
same,normalized growth,"locus YDR001C, strain nth1, active compounds read low",0.933
same,normalized growth,"locus YDR069C, strain doa4, active compounds read low",0.804 (active)
same,normalized growth,"locus YDR137W, strain rgp1, active compounds read low",0.589 (active)
same,normalized growth,"locus YDR159W, strain sac3, active compounds read low",0.916
same,normalized growth,"locus YDR195W, strain ref2",1.19 [resistant] (active)
same,normalized growth,"locus YDR297W, strain sur2, active compounds read low",0.87 (active)
same,normalized growth,"locus YDR334W, strain swr1, active compounds read low",0.641 (active)
same,normalized growth,"locus YDR335W, strain msn5, active compounds read low",0.868 (active)
same,normalized growth,"locus YDR363W, strain ESC2, active compounds read low",0.98
same,normalized growth,"locus YDR392W, strain spt3, active compounds read low",0.116 (active)
same,normalized growth,"locus YEL003W, strain gim4, active compounds read low",0.691 (active)
same,normalized growth,"locus YEL037C, strain rad23, active compounds read low",0.938
same,normalized growth,"locus YEL061C, strain CIN8 (second series), active compounds read low",0.693 (active)
same,normalized growth,"locus YER002W, strain NOP16, active compounds read low",0.896 (active)
same,normalized growth,"locus YER015W, strain faa2, active compounds read low",0.775 (active)
same,normalized growth,"locus YER016W, strain bim1, active compounds read low",0.868 (active)
same,normalized growth,"locus YER111C, strain swi4, active compounds read low",0.808 (active)
same,normalized growth,"locus YER155C, strain BEM2 (second series), active compounds read low",0.463 (active)
same,normalized growth,"locus YFR010W, strain ubp6, active compounds read low",0.906
same,normalized growth,"locus YGL167C, strain pmr1, active compounds read low",0.941
same,normalized growth,"locus YGL173C, strain kem1, active compounds read low",0.796 (active)
same,normalized growth,"locus YGL227W, strain vid30, active compounds read low",0.287 (active)
same,normalized growth,"locus YGL240W, strain doc1, active compounds read low",0.927
same,normalized growth,"locus YGL253W, strain hxk2, active compounds read low",0.749 (active)
same,normalized growth,"locus YGR078C, strain PAC10, active compounds read low",0.881 (active)
same,normalized growth,"locus YGR229C, strain SMI1, active compounds read low",0.357 (active)
same,normalized growth,"locus YHR013C, strain ard1, active compounds read low",0.683 (active)
same,normalized growth,"locus YHR027C, strain rpn1, active compounds read low",0.857 (active)
same,normalized growth,"locus YHR030C, strain SLT2, active compounds read low",0.837 (active)
same,normalized growth,"locus YHR079C, strain IRE1, active compounds read low",0.803 (active)
same,normalized growth,"locus YHR142W, strain chs7, active compounds read low",0.592 (active)
same,normalized growth,"locus YJL092W, strain hpr5, active compounds read low",0.891 (active)
same,normalized growth,"locus YJL095W, strain BCK1 (second series), active compounds read low",0.644 (active)
same,normalized growth,"locus YJL095W, strain BCK1, active compounds read low",0.863 (active)
same,normalized growth,"locus YJL115W, strain asf1, active compounds read low",0.989
same,normalized growth,"locus YJL129C, strain trk1, active compounds read low",0.522 (active)
same,normalized growth,"locus YJL154C, strain vps35, active compounds read low",0.962
same,normalized growth,"locus YJL164C, strain tpk1, active compounds read low",0.766 (active)
same,normalized growth,"locus YJL166W, strain qcr8, active compounds read low",0.807 (active)
same,normalized growth,"locus YJL187C, strain SWE1, active compounds read low",0.851 (active)
same,normalized growth,"locus YJR066W, strain TOR1, active compounds read low",0.742 (active)
same,normalized growth,"locus YJR075W, strain HOC1, active compounds read low",0.858 (active)
same,normalized growth,"locus YKL160W, strain elf1, active compounds read low",0.724 (active)
same,normalized growth,"locus YKR026C, strain gcn3, active compounds read low",0.908 (active)
same,normalized growth,"locus YKR091W, strain srl3, active compounds read low",0.928 (active)
same,normalized growth,"locus YLL001W, strain dnm1, active compounds read low",0.832 (active)
same,normalized growth,"locus YLL026W, active compounds read low",0.896 (active)
same,normalized growth,"locus YLL041C, strain sdh2, active compounds read low",0.898 (active)
same,normalized growth,"locus YLR027C, strain aat2, active compounds read low",0.774 (active)
same,normalized growth,"locus YLR113W, strain HOG1, active compounds read low",0.862
same,normalized growth,"locus YLR221C, strain rsa3, active compounds read low",0.69 (active)
same,normalized growth,"locus YLR258W, strain gsy2, active compounds read low",0.844 (active)
same,normalized growth,"locus YLR262C, strain YPT6 (second series), active compounds read low",0.493 (active)
same,normalized growth,"locus YLR320W, strain mms22, active compounds read low",0.453 (active)
same,normalized growth,"locus YLR342W, strain FKS1, active compounds read low",0.796 (active)
same,normalized growth,"locus YLR357W, strain rsc2, active compounds read low",0.88
same,normalized growth,"locus YLR370C, strain arc18, active compounds read low",0.944
same,normalized growth,"locus YLR384C, strain iki3, active compounds read low",0.972
same,normalized growth,"locus YML120C, strain ndi1, active compounds read low",0.686 (active)
same,normalized growth,"locus YMR058W, strain fet3, active compounds read low",0.494 (active)
same,normalized growth,"locus YMR125W, strain sto1, active compounds read low",0.615 (active)
same,normalized growth,"locus YMR129W, active compounds read low",0.911 (active)
same,normalized growth,"locus YMR205C, strain PFK2, active compounds read low",0.66 (active)
same,normalized growth,"locus YMR231W, strain pep5, active compounds read low",0.759 (active)
same,normalized growth,"locus YNL071W, strain lat1, active compounds read low",0.478 (active)
same,normalized growth,"locus YNL175C, strain NOP13, active compounds read low",0.879 (active)
same,normalized growth,"locus YNL183C, strain NPR1, active compounds read low",0.803 (active)
same,normalized growth,"locus YNL197C, strain WHI3, active compounds read low",0.897
same,normalized growth,"locus YNL209W, strain ssb2, active compounds read low",0.855 (active)
same,normalized growth,"locus YNL224C, strain SQS1, active compounds read low",0.937
same,normalized growth,"locus YNL248C, strain rpa49, active compounds read low",0.769 (active)
same,normalized growth,"locus YNL322C, strain KRE1 (second series), active compounds read low",0.963
same,normalized growth,"locus YNL322C, strain KRE1, active compounds read low",0.881 (active)
same,normalized growth,"locus YNR049C, strain mso1, active compounds read low",0.944
same,normalized growth,"locus YOR001W, strain rrp6, active compounds read low",0.8 (active)
same,normalized growth,"locus YOR070C, strain gyp1, active compounds read low",0.827 (active)
same,normalized growth,"locus YOR080W, strain dia2, active compounds read low",0.961
same,normalized growth,"locus YOR083W, strain WHI5 (second series), active compounds read low",0.751 (active)
same,normalized growth,"locus YOR083W, strain WHI5, active compounds read low",0.81 (active)
same,normalized growth,"locus YOR106W, strain vam3, active compounds read low",0.573 (active)
same,normalized growth,"locus YOR231W, strain MKK1, active compounds read low",0.857 (active)
same,normalized growth,"locus YOR265W, strain rbl2, active compounds read low",0.881 (active)
same,normalized growth,"locus YOR270C, strain vph1, active compounds read low",0.568 (active)
same,normalized growth,"locus YOR290C, strain snf2, active compounds read low",0.748 (active)
same,normalized growth,"locus YPL051W, strain arl3, active compounds read low",0.652 (active)
same,normalized growth,"locus YPL078C, strain atp4, active compounds read low",0.855 (active)
same,normalized growth,"locus YPL106C, strain sse1, active compounds read low",0.882
same,normalized growth,"locus YPL240C, strain hsp82, active compounds read low",0.845 (active)
same,normalized growth,"locus YPL241C, strain CIN2, active compounds read low",0.964
same,normalized growth,"locus YPL256C, strain CLN2, active compounds read low",0.854
